Test results taken from ChEMBL document CHEMBL4513216, “Probing the Open Global Health Chemical Diversity Library for Multistage-Active Starting Points for Next-Generation Antimalarials” (ACS Infect Dis, 2020).
The whole screen tested about 69,000 compounds, of which about 8,600 (12%) showed an effect of 50% or more. This excerpt belongs to a sample that is enriched for strong results.

test system: Plasmodium berghei; assay: Screen against P. berghei liver stage (PbLuc), transformed with Luciferase, at 10uM; format: functional, HepG2; details: tested at 10 uM

SMILES | INHIBITION
Cn1cc(C(=O)NCc2cn3c(n2)CN(CC2CCOC2)CC3)cn1 (stereo not drawn) | -11.6%
CC1CCCN(C(=O)c2csc(S(N)(=O)=O)c2)CC1 (stereo not drawn) | 11.5%
CCN1CCCc2cc(CN3CCc4nc(C)[nH]c(=O)c4C3)ccc21 | 15.1%
Cc1ncsc1-c1nnc(C2CCN(Cc3cccc(Cl)c3)CC2)o1 | -6.3%
CC(C)(CO)CCCNC(=O)NC1(c2ccccc2F)CC1 | 9.16%
CCOc1ccc(Cl)c(C(=O)N2CCCSCC2)n1 | 18.2%
O=C(c1cnccn1)N1CCC2(CCN(Cc3ccsc3)C2)CC1 | 23.3%
COc1cc(COCC2CCN(Cc3ccccn3)CC2)cc(OC)c1 | 6.54%
c1ccc(-n2nnnc2CNCc2ccc3c(c2)OCCO3)cc1 | 34.9%
Cc1occc1C(=O)N1CCc2c(CNc3ncccn3)cncc2C1 | 4.27%
N#Cc1ccc(C(=O)N2CC[C@H]3[C@H]2CCN3CC2CC2)cc1 | 27.2%
c1cnc(N2CC[C@@H](N3CCOCC3)[C@@H]2Cc2ccncc2)nc1 | 60%
CS(=O)(=O)c1ccccc1NC(=O)N[C@@H]1c2ccccc2C[C@@H]1O | 35%
NC(=O)c1ccccc1Oc1cnc(C2CCCN2)cn1 (stereo not drawn) | -38.3%
Cc1n[nH]cc1CNC(=O)CCCc1cccs1 | 54.5%
CC(=O)N1CCN(CC(C)(O)c2cccc(C(F)(F)F)c2)CC1 (stereo not drawn) | 33.3%
Cc1cc(C)nc(N2CCC(CNC(=O)c3cnccn3)CC2)n1 | -51.4%
Cc1ccsc1CN(C)c1cc(N2CCCC2CO)ncn1 (stereo not drawn) | 18.6%
Cc1cc(N2CCC(n3cc(CN4CCSCC4)nn3)CC2)ccn1 | 30.9%
CC1c2ncc(COCC3CC3)n2CCN1C (stereo not drawn) | 21.7%
COc1ccc(N2CCCC3(C2)CN(c2cccnc2)CCO3)cc1 (stereo not drawn) | 8.85%
CS(=O)(=O)N1CCCC12CCCN(C(=O)c1ccc3c(c1)OCO3)C2 (stereo not drawn) | -1.15%
CN1CCN(c2ccc(CO)cc2F)CC1 | 68.4%
COc1c(CNCCc2c[nH]c3cc(F)ccc23)c(C(C)C)nn1C | 44.2%
Cc1cc(C)n(CCCN(C)c2cc(N(C)C)ncn2)n1 | 28.2%
Cc1cc(N2CCC(N(C)C(=O)c3cccs3)CC2)nc(C)n1 | 22%

SMILES | INHIBITION
CC(Sc1nnnn1C1CCOCC1)C(F)(F)F (stereo not drawn) | 52.8%
O=c1[nH]cc(N2CCOCC2)c(=O)[nH]1 | -56.8%
CC(=O)N1CCC(c2ccnc(Nc3cc(C(F)(F)F)ccn3)n2)C1 (stereo not drawn) | 2.55%
COc1ccc2c(c1)C(C(=O)N(C)CCCc1nccn1C)CC(=O)N2 (stereo not drawn) | 23%
COc1ccc(OCC(=O)NS(=O)(=O)c2ccc(Br)s2)cc1 | 60.9%
Cc1ncc(CN2CCC(n3cc(-c4ccc(F)cc4)nn3)CC2)cn1 | 53.8%
COc1ccc(-c2n[nH]c(C)c2CC(=O)NCCN2CCOCC2)cc1 | 29.3%
CS(=O)(=O)N[C@H]1CN(C(=O)c2cscn2)[C@@H]2CCCO[C@H]12 | 60.2%
CCC(=O)N1CCN(Cc2cc(-c3ccncc3)nn2C)CC1 | 19.3%
CCn1nnc2c1C(COCCN(C)C)CN(S(=O)(=O)CC)C2 (stereo not drawn) | 52.6%
COCCN(Cc1ccoc1)C(=O)c1ccc(Cl)s1 | 25.1%
CCCn1nccc1-c1cc(C2CCN(S(C)(=O)=O)CC2)ccn1 | 55.6%
O=C(NCCc1ccc(F)cc1)NC1CCCc2c1cnn2CCO (stereo not drawn) | 18.3%
CCn1[nH]c(C)c2c(C(F)(F)C(F)(F)F)cc(=O)nc1-2 | 50.5%
CNc1nc(CNC(=O)Nc2ccc(SC)c(F)c2)cs1 | -4.35%
CC(C)C1CN(c2cccc(C#N)n2)CCCN1Cc1ccc(F)cc1 (stereo not drawn) | 68.5%
N#CC1(NC(=O)c2ccc(F)cc2OC(F)F)CCOCC1 | 8.12%
Cn1cc(CN2CCc3ccc(=O)n(Cc4ccncc4)c3CC2)cn1 | 20.6%
O=C1COC2(CCN(Cc3ccoc3)CC2)CN1 | -0.813%
COc1ccccc1CNc1ncnc2c1NC(=O)CN2 | -79.3%
Cn1cc(CN2CCOC(c3cccc(-c4cccc(F)c4)n3)C2)cn1 (stereo not drawn) | 23.9%
CCCc1n[nH]c(C2CN(C(=O)c3cccnc3N(C)C)CCO2)n1 (stereo not drawn) | 16.9%
CN1CCC(N(C)C(=O)c2cnn(-c3cc(F)ccc3F)c2N)CC1 | 39.2%
CCNc1ncnc2c1CN(C1CCCNCC1)C(=O)CN2C (stereo not drawn) | 40%
O=c1nc(CNc2ccccc2)[nH]n1Cc1ccccc1 | -31.6%
O=C(NCCN1CCC(c2cccs2)CC1)c1ccccc1C(F)(F)F | 40.9%

SMILES | INHIBITION
CC(=O)N1CCc2nnc(C3CCCCN3CC3CC3)n2CC1 (stereo not drawn) | 3.91%
CC1CCN(CC(=O)NC2CCN(C(C)c3ccccc3)CC2)CC1 (stereo not drawn) | -1.845%
Cc1ccc(-n2nnc(C(=O)NCCS(N)(=O)=O)c2C2CC2)cc1 | 58.5%
Cc1c(C(C)N)cnn1-c1ccccn1 (stereo not drawn) | -12.1%
CC(O)CN1CCN(C(=O)c2cccn2Cc2ccccc2)CC1 (stereo not drawn) | -0.113%
Cn1nc(C(=O)N2CCCCCC2)cc1NC(=O)c1ccccc1 | 26.4%
Cc1[nH]nc(-c2ccc(F)cc2)c1CC(=O)NCC1CCOCC1 | 9.55%
Cn1nc(C(=O)N2CCOCC2)cc1C(=O)Nc1cc(Cl)cc(Cl)c1 | 45.9%
O=C(c1ccccc1F)N1C[C@H]2CCC[C@@]2(COCc2ccncc2)C1 | 15.4%
Cc1nnc(NCCn2nc(C)c(Cl)c2C)o1 | 26.8%
CC(C)N1CCN(C(=O)Nc2cnc3c(cnn3C(C)C)c2)CC1 | 27.6%
CCN1CCN(Cc2c(C3CCCC3)[nH]c3ncccc23)CC1 | 20.4%
Cc1c(CN2CCOCC2)c(O)n(CCc2ccccc2)c(=O)c1C#N | 6%
N#CCCCn1cnc2c(F)cc(Br)cc2c1=O | 46.4%
COc1cc(CNCc2ccnc(N3CCCC3)c2)cc(OC)c1 | 59.6%
Cc1cccc(CNC2CC3(CCN(CCO)CC3)c3ccccc32)n1 (stereo not drawn) | 52.1%
COc1c(CNCc2ccnc(N3CCCC3)c2)c(C)nn1C | -8.3%
CN1[C@H](Cn2cccn2)C[C@@H]2CN(Cc3cccs3)CC[C@@H]21 | 28.3%
CC(NC(=O)c1ccoc1)c1ccc2c(c1)CCC(=O)N2 (stereo not drawn) | -6.14%
CC(=O)N1CCN(Cc2cccs2)CC2(CC(=O)N(C)C2)C1 (stereo not drawn) | -2.35%
CS(=O)(=O)NCc1cc2n(n1)CCCN(Cc1nc3ccccc3[nH]1)C2 | 20.1%
COCCC(=O)N1CCCC1c1nc(O)cc(C(C)C)n1 (stereo not drawn) | 23.2%
Cc1cc(N2CCC(C(=O)NC3CC3)CC2)nc(-c2ccncc2)n1 | -0.219%
CN(C)C(=O)CCC1CCCN(Cc2ccc(-c3cccnc3)cc2)C1 (stereo not drawn) | 29.8%
Cc1nccn1C1CCCN(C(=O)c2ccc3nncn3c2)C1 (stereo not drawn) | 40.2%
O=C(CNC(=O)c1ccc2c(c1)CCC2)NCCNc1ncccn1 | -24.3%

SMILES | INHIBITION
O=C1CC(c2ccc(F)cc2)c2snc(C(=O)O)c2N1 (stereo not drawn) | 15.9%
Cc1ncc(CO)c(CN2CCCC2c2nc3c(C)cccc3[nH]2)c1O (stereo not drawn) | -125%
Cc1cc(NC(=O)COC(=O)c2ccc(F)cc2Br)n(C)n1 | 34.1%
Cc1cc(C)n(CC2CCCCN2C(=O)CCc2ccncc2)n1 (stereo not drawn) | 4.52%
Cc1cc(C)n(C2CCN(S(=O)(=O)N3CCC(C)CC3)CC2)n1 | 19.3%
Cc1nn(-c2ncccn2)c2c1C(c1cnn(C)c1)SCC(=O)N2 (stereo not drawn) | 61%
CC(C)c1nc(CN(CC(N)=O)C(C)C)cs1 | 31.8%
CCn1nc(CNC(C)(C)CO)c(-c2ccccc2)n1 | 20.9%
Cc1cc(C)n(CC2CN(Cc3nc4ccccc4s3)CCO2)n1 (stereo not drawn) | 79.9%
Cc1cc(S(=O)(=O)N2CCCc3cc(F)c(F)cc32)sc1C(=O)O | 33.7%
CN(Cc1nnc(-c2ccco2)o1)C(C(N)=O)c1cccc(F)c1 (stereo not drawn) | 61.5%
Cc1nc(-c2cccc(N3CCC(NC4CCOCC4)CC3)c2)cs1 | 37.7%
COc1cc2c(cc1CN1CCc3sccc3C1C)OCCO2 (stereo not drawn) | 40.6%
CCC(CC)N(C)S(=O)(=O)c1ccc(CCNC(C)=O)s1 | -79.8%
CC(=O)NS(=O)(=O)c1ccc(F)c(C(F)(F)F)c1 | 54.7%
Cc1cnccc1CN(C)C1CCN(c2ncnc3[nH]cnc23)CC1 | 48.9%
O=C(NCc1cccnc1-n1cncn1)c1cc(Cl)ccn1 | 38.5%
CC(=O)N1CCN(C(=O)c2cccc(OCc3cscn3)c2)CC1 | 1.82%
CC(C)CNc1c(NCc2ccco2)c(=O)c1=O | -4.28%
Cc1ccc(OCC(C)NS(=O)(=O)Cc2ccon2)cc1 (stereo not drawn) | 48.5%
Cc1ccc(S(=O)(=O)N2CCC(c3n[nH]cc3C)C2)cc1 (stereo not drawn) | 32.8%
CCc1nnsc1C(=O)N1CCCC(c2nc3ccccc3[nH]2)C1 (stereo not drawn) | 26.9%
Cn1cc(CN2CCCC3(CCN(C(=O)c4ccoc4)C3)C2)cn1 (stereo not drawn) | 42.7%
CC(C)[C@H]1COC(=O)N1CC(=O)N1CCN(C(=O)c2ccco2)CC1 | 7.6%
CCN(C(=O)C(C)S(=O)(=O)Cc1nc(C)no1)c1ccccc1 (stereo not drawn) | 26.9%
